Results filed as inconclusive are left out. The source made the active and inactive calls. Calls follow the shape of the dose curve; as a rule, active = well fitted curve in the direction sought with a large enough effect; inconclusive = small, poorly fitted or top-dose-only effect, or another doubt; inactive = no such curve, though single readings can be large; an effect the other way counts as inactive or inconclusive.
Columns and labels:
[1] = target: Rap guanine nucleotide exchange factor 3 (Homo sapiens) (UniProt O95398); assay: Confirmatory qHTS for antagonist of cAMP-regulated guanine nucleotide exchange factor 3 (EPAC1) (AID 1645880); settings: EPAC1 Rap1B-BODIPY-GDP exchange, fluorescence; activity, negative = inhibition: at 115 µM (top of the series); also: nearly all actives have a fitted effect of over 55% in size; also: potency is read from the fitted curve at half-maximal effect;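 as to activity, negative = inhibition: plate controls were DMSO only for no effect and full effect of the ATA control for full effect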
Chain of Rap guanine nucleotide exchange factor 3 (Homo sapiens) (O95398 whole entry, looked up): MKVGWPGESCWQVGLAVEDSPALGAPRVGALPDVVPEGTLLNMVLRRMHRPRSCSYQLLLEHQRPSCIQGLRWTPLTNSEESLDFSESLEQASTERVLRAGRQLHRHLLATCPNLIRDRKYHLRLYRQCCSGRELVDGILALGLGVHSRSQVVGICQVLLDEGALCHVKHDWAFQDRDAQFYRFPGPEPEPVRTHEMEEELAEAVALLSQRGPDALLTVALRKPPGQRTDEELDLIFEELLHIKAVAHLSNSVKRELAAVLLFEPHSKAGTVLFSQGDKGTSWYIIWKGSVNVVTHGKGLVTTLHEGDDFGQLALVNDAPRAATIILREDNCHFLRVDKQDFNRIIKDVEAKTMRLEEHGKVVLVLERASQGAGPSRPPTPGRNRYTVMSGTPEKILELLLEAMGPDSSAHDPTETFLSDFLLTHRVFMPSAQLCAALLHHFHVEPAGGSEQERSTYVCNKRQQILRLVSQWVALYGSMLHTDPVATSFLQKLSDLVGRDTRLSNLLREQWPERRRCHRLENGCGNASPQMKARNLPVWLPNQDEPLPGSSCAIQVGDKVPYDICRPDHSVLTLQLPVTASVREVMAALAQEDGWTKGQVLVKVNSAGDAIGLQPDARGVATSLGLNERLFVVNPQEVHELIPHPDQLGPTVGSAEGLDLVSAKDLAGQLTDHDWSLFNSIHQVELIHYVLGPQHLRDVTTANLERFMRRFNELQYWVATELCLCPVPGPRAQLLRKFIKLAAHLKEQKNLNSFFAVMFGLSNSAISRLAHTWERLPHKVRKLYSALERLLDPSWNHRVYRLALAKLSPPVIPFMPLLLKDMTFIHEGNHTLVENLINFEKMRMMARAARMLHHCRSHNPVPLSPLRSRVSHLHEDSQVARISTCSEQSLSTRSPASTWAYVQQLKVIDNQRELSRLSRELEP
Summary of the method: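 Nucleotide exchange uses 100 nM EPAC1, 250 nM RAP1B-BODIPY-GDP and 50 uM GDP, with compounds in a concentration-titration series. After 5 min at room temperature, fluorescence (480 nm ex/540 nm em) is read every 5 min for 30 min. Data are normalized to control ATA and DMSO.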

[2] = target: Rap guanine nucleotide exchange factor 3 (Homo sapiens) (UniProt O95398); assay: Confirmatory qHTS for agonist of cAMP-regulated guanine nucleotide exchange factor 3 (EPAC1) (AID 1645881);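 also: EPAC1 catalysed release of BODIPY-GDP from Rap1B seen as fluorescence loss; 100% = effect of cAMP agonist control; nearly all actives have a fitted effect of over 75% in size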
[3] = target: Rap guanine nucleotide exchange factor 4 (Homo sapiens) (UniProt Q8WZA2); assay: Confirmatory qHTS for agonist of cAMP-regulated guanine nucleotide exchange factor 4 (EPAC2) (AID 1645884);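 also: nucleotide exchange releases bodipy-GDP from Rap1 and this lowers its fluorescence; nearly all actives have a fitted effect of over 65% in size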; also: potency is read from the fitted curve at half-maximal effect; as to activation: % is scaled to controls: 0 for no effect and ±100 for the full control effect
Chain of Rap guanine nucleotide exchange factor 4 (Homo sapiens) (Q8WZA2 whole entry, looked up): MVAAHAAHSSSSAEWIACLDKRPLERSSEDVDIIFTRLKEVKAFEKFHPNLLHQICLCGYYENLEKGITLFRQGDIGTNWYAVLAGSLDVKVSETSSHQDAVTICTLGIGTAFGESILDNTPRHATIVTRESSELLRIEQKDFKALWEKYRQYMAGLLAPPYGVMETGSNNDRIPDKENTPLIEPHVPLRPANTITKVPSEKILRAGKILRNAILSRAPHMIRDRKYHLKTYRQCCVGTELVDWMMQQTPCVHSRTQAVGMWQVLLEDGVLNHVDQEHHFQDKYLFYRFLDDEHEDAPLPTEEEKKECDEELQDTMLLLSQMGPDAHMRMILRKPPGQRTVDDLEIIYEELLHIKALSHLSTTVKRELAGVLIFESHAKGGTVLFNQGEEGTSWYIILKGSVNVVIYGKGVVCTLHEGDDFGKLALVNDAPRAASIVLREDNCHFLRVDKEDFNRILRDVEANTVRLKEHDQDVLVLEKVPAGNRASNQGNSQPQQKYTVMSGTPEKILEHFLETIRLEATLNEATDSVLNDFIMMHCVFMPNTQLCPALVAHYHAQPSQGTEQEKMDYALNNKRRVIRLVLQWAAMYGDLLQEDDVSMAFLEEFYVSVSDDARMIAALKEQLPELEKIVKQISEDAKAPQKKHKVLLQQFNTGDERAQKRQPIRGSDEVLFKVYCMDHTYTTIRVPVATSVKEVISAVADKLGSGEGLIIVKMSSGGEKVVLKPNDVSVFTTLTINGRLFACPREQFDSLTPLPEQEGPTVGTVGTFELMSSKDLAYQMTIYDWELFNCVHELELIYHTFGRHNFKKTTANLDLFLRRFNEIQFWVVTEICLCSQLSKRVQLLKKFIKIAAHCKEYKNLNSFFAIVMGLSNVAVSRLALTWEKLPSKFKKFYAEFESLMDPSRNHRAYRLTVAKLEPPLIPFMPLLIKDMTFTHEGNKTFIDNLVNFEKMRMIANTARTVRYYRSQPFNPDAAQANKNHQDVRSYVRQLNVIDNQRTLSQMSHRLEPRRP

[4] = target: Rap guanine nucleotide exchange factor 3 (Homo sapiens) (UniProt O95398); assay: Counterscreen qHTS for antagonist of cAMP-regulated guanine nucleotide exchange factor 3 (EPAC1) (AID 1645888);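 also: fluorescence loss as bound BODIPY-GDP is released from Rap1B; % of control where 0% means no effect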
Summary of the method: (§1)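 Measured: fluorescence of BODIPY-GDP bound to Rap1B, which falls as exchange proceeds. Conditions include 50 uM competing GDP, 5 and 30 min reads, and a later cAMP challenge for antagonist detection.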

[5] = target: Rap guanine nucleotide exchange factor 3 (Homo sapiens) (UniProt O95398); assay: Counterscreen qHTS for agonist of cAMP-regulated guanine nucleotide exchange factor 3 (EPAC1) (AID 1645889); also: nearly all actives have a fitted effect of over 40% in size; also: potency is read from the fitted curve at half-maximal effect; as to activation: % of control where 0% means no effect
Summary of the method: as §1

CCC(CC)NC(=O)c1ccccc1Oc1ccccc1
inactive: Potency [1] | Potency [2] | activation [3] 3.85% [at 17.1 µM, percent relative to cAMP agonist control] | activity change, negative = inhibition [4] 6.83% [at 30.8 µM] | activation [5] 13.2% [at 30.8 µM]

Nc1nc(C(c2ccccc2)c2ccccc2)cs1
inactive: Potency [1] | Potency [2] | Potency [3] | Potency [4] | Potency [5]

CCN(CC(=O)Nc1ccc(NC(C)=O)cc1)C(=O)C1(c2ccc(Cl)cc2)CCC1
inactive: Potency [1] | Potency [2] | Potency [3] | Potency [4] | Potency [5]

CC(Oc1ccc(Cl)cc1Cl)c1ccn[nH]1 (stereo not given)
inactive: Potency [1] | Potency [2] | Potency [3] | Potency [4] | Potency [5]

CCOC(=O)c1c(NC(=O)/C=C/c2ccc3c(c2)OCO3)sc(C)c1CC
inactive: Potency [1] | Potency [2] | Potency [3] | Potency [4] | Potency [5]

COc1ccc(OC)c(NC(=O)C2(C)CCN2Cc2ccsc2)c1 (stereo not given)
inactive: Potency [1] | Potency [2] | Potency [3] | Potency [4] | Potency [5]

COc1ccccc1C1CCN(c2ccc(CO)cc2[N+](=O)[O-])CC1
inactive: Potency [1] | Potency [2] | Potency [3] | Potency [4] | Potency [5]

CNC(=O)CSc1nc2ccccc2c(=O)n1-c1cc(OC)ccc1OC
inactive: Potency [1] | Potency [2] | activation [3] -3% [at 17.1 µM, percent relative to cAMP agonist control] | activity change, negative = inhibition [4] -17.1% [at 30.8 µM] | activation [5] 5.72% [at 30.8 µM]

OC[C@@H]1[C@@H](c2ccc(F)cc2)C(c2cccc(Cl)c2)=NN1c1ccccc1
inactive: Potency [1] | Potency [2] | Potency [3] | Potency [4]
active: Potency [5] 12.6 µM

CCN(CC(=O)Nc1c(F)cccc1F)C(=O)/C=C/c1ccc2ccccc2n1
inactive: Potency [2] | Potency [3] | Potency [4] | Potency [5]
active: Potency [1] 8.49 µM

C=CCn1c(Cc2ccccc2)nc2c(cnn2-c2ccccc2)c1=O
inactive: Potency [1] | Potency [2] | Potency [3] | Potency [4] | Potency [5]

O=C(Nc1ccccc1Cc1ccccc1)c1ccccc1NS(=O)(=O)c1ccc(Cl)s1
inactive: Potency [2] | activation [3] 8.53% [at 17.1 µM, percent relative to cAMP agonist control] | activity change, negative = inhibition [4] -15.4% [at 30.8 µM] | activation [5] 8.31% [at 30.8 µM]
active: Potency [1] 22.4 µM

COc1c(S(=O)(=O)N2CCCC2)ccc(Cl)c1Cl
inactive: Potency [1] | Potency [2] | activation [3] 4.79% [at 17.1 µM, percent relative to cAMP agonist control] | activity change, negative = inhibition [4] -12% [at 30.8 µM] | activation [5] 23.7% [at 30.8 µM]

CC1(C)c2ccccc2N(CC(N)=O)C12C=Cc1ccccc1O2 (stereo not given)
inactive: Potency [1] | Potency [2] | activation [3] -0.49% [at 17.1 µM, percent relative to cAMP agonist control] | activity change, negative = inhibition [4] 6.74% [at 30.8 µM] | activation [5] 10.1% [at 30.8 µM]

CCN(CC)CCN(C(=O)c1cc2ccccc2cc1OC)c1nc2ccc(F)cc2s1
inactive: Potency [1] | Potency [2] | Potency [3] | Potency [4] | Potency [5]

Cc1ccc(NC(=O)COC(=O)c2ccccc2-c2nc3ccccc3s2)c(C)c1
inactive: Potency [1] | Potency [2] | Potency [3] | Potency [4] | Potency [5]

O=C(c1ccc(CN2CCc3ccccc3C2)cc1)N1CCCCC1
inactive: Potency [1] | Potency [2] | Potency [3] | Potency [4] | Potency [5]

CCOC(=O)c1[nH]c2ccc(OCC)cc2c1NC(=O)CN1CCN(c2ccccn2)CC1
inactive: Potency [1] | Potency [2] | Potency [3] | Potency [4] | Potency [5]

Cc1nnc(SCC(=O)Nc2sccc2C#N)s1
active: Potency [5] 0.0178 µM
inactive: Potency [1] | Potency [2] | Potency [3] | Potency [4]

Cc1cc(C)c(S(=O)(=O)c2ccc(F)cc2)c(C)c1
inactive: Potency [1] | Potency [2] | activation [3] 0% [at 17.1 µM, percent relative to cAMP agonist control] | activity change, negative = inhibition [4] -27.6% [at 30.8 µM] | activation [5] -0.628% [at 30.8 µM]

O=C(CN1CCCCCC1)Nc1ccccc1Oc1ccccc1
inactive: Potency [1] | Potency [2] | Potency [3] | Potency [4] | Potency [5]

O=C(c1ccccc1)c1cccc2ccccc12
inactive: Potency [1] | Potency [2] | activation [3] 6.02% [at 17.1 µM, percent relative to cAMP agonist control] | activity change, negative = inhibition [4] -2.88% [at 30.8 µM] | activation [5] 19% [at 30.8 µM]

O=C(CN1CCCC1)Nc1ccccc1Sc1ccc(Cl)cc1
inactive: Potency [1] | Potency [2] | Potency [3] | Potency [4] | Potency [5]

COc1ccc(/C=C2/SC(=S)N(NS(=O)(=O)c3ccc(C)cc3)C2=O)cc1
active: Potency [1] 47.8 µM
inactive: Potency [2] | Potency [3] | Potency [4] | Potency [5]

O=C(c1ccco1)N(Cc1ccccc1)c1cccc([N+](=O)[O-])c1
inactive: Potency [1] | Potency [2] | Potency [3] | Potency [4] | Potency [5]

CC(C)(C(=O)N1CCC1(C)C(=O)NS(=O)(=O)c1cccc(Cl)c1)c1ccccc1 (stereo not given)
inactive: Potency [2] | Potency [3] | Potency [4] | Potency [5]
active: Potency [1] 75.7 µM

Cc1ccc(S(=O)(=O)N2[C@@H](c3ccc(F)cc3)C(C(=O)O)=CC[C@H]2c2ccc(C(C)C)cc2)cc1
active: Potency [1] 75.7 µM
inactive: Potency [2] | Potency [3] | Potency [4] | Potency [5]

Cc1ccc(C(C)C)c(OCc2ccc(C(=O)N/N=C/c3ccc(O)c(O)c3)cc2)c1
active: Potency [1] 33.8 µM
inactive: Potency [2] | Potency [3] | Potency [4] | Potency [5]

CC(=O)NC(c1cccc(F)c1)c1nc(-c2cccs2)cs1 (stereo not given)
inactive: Potency [1] | Potency [2] | Potency [3] | Potency [4] | Potency [5]

Cc1cc(C)c(S(=O)(=O)N2CCCC2)c(C)c1
inactive: Potency [1] | Potency [2] | Potency [3] | Potency [4] | Potency [5]

Cc1cc(C(=O)N/N=C/c2ccc(O)c([N+](=O)[O-])c2)c(C)n1-c1ccc(F)cc1
inactive: Potency [2] | Potency [3] | Potency [4] | Potency [5]
active: Potency [1] 42.6 µM

Cc1nc(N(C)C)c2sc(=S)n(Cc3ccccc3)c2n1
inactive: Potency [1] | Potency [2] | activation [3] 11.2% [at 17.1 µM, percent relative to cAMP agonist control] | activity change, negative = inhibition [4] -16.2% [at 30.8 µM] | activation [5] 9.98% [at 30.8 µM]

Cc1nnc(SCCn2c(N3CCC(Cc4ccccc4)CC3)nc3c2c(=O)[nH]c(=O)n3C)s1
inactive: Potency [1] | Potency [2] | Potency [3] | Potency [4] | Potency [5]

O=C(c1ccccc1)c1cccc(C(=O)c2ccccc2)c1
inactive: Potency [1] | Potency [2] | Potency [3] | Potency [4] | Potency [5]

CC(C)CSC1=NSC2=NC(=O)/C(=C\c3coc4ccccc4c3=O)C(=N)N12
active: Potency [3] 112 µM
inactive: Potency [1] | Potency [2] | Potency [4] | Potency [5]

Source: PubChem BioAssay (NCATS)
